DT40 TDP1 CPT = growth inhibition of DT40 Tdp1-/-;hTDP1 cells with camptothecin (screen for TDP1 inhibitors); chicken DT40 Tdp1-/-;hTDP1 cells + 20 nM CPT, ATP luminescence, 48 h; Potency, µM (highest dose often 46.2 µM), inactives show top-dose activity change, negative = growth inhibition, actives largely listed as inhibitors; hit rate 12% among 420,000; AID 686979; note: potency is the fitted concentration of half-maximal effect; nearly all actives have a fitted effect of over 55% in size
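Chicken DT40 Tdp1-/- cells stably complemented with human TDP1 were seeded at 400 cells/well in medium containing 20 nM camptothecin, exposed to pin-transferred compounds, and grown at 37 °C for at least 48 hr. Viability was read as ATP luminescence.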
IL1B secr inh = inhibitors of inflammasome signaling (IL-1 beta secretion). THP-1 LPS/ATP IL-1B secretion, AlphaLISA, 16 h; stronger effect = lower value. activity change, % at 57.5 µM. hit rate 4.7% among 360,000; in the data active = activity change below about -50%; inconclusive = mostly about -30% to -49%
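Secreted IL-1B measured by AlphaLISA bead assay after 16 h compound exposure of THP-1 cells; compounds (final up to 57.5 uM) added 1 h before LPS (250 ng/mL) and ATP (1.25 mM) stimulation; lower signal means less secretion.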
HT1080 IDH1KD tx = kills HT-1080 cells with IDH1 knockdown; AID 686971; Potency, µM (series often up to 46.1 µM), for inactives: at the highest dose activity, negative = toxicity, hits mostly cytotoxic; HT-1080 IDH1 knockdown viability, ATP luminescence, 48 h; hit rate 2% among 360,000;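 note: potency is the fitted concentration of half-maximal effect; 0% = DMSO wells and -100% = cell-free medium wells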
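HT-1080-IDH1KD cells (IDH1 knocked down), 750/well in RPMI with 5% FBS, treated with compound 48 h at 37 degrees C. Viability by CellTiter-Glo luminescence, normalised to DMSO and no-cell wells; concentration-response curves classed.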
DT40 TDP1 no CPT = qHTS for Inhibitors of human tyrosyl-DNA phosphodiesterase 1 (TDP1): qHTS in cells in absence of CPT; DT40 Tdp1-/- hTDP1 cells, no CPT, ATP luminescence, 48 h; Potency, µM (doses to about 46.2 µM), inactives show top-dose activity change, negative = growth inhibition, hits mostly inhibitors; hit rate 15% among 420,000; note: potency is the fitted concentration of half-maximal effect; nearly all actives have a fitted effect of over 55% in size
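Growth of hTDP1-complemented DT40 Tdp1-knockout cells is measured by ATP luminescence after at least 48 hr compound exposure at 37 °C, with DMSO substituting for the 20 nM CPT used in the parallel screen.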
HT1080-NT tox = kills 2HG-producing HT-1080-NT fibrosarcoma cells; AID 686970; hit rate 1.6% among 360,000; HT-1080-NT fibrosarcoma viability, CellTiter-Glo ATP luminescence, 48 h; Potency, µM (doses to about 46.1 µM), for inactives: at the highest dose activity, negative = less viability, actives largely listed as cytotoxic;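 note: NT is the 2HG producing partner of a matched IDH1 knockdown line; potency is the fitted concentration of half-maximal effect; 0% = DMSO-treated cells and -100% = media-only wells without cells; nearly all actives have a fitted effect of over 55% in size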
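HT-1080-NT; 750 cells/well; 5% FBS RPMI; 48 h compound, 37 degrees C; CellTiter-Glo luminescence; curve fitting and curve-class assignment.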
* marks the source's active call; other numbers are inactive results; ? = inconclusive; . = no result shown; [ ] = another dose, or the depositor's remark. An excerpt weighted towards active compounds, which were near 19% of everything screened. Unless noted, calls come from the whole dose curve; as a rule, active = well fitted curve in the direction sought with a large enough effect; inconclusive = small, poorly fitted or top-dose-only effect, or another doubt; inactive = no such curve, though single readings can be large; an effect the other way counts as inactive or inconclusive. Unless noted, % is set by controls: 0 for no effect and ±100 for the full control effect.

SMILES	DT40 TDP1 CPT	IL1B secr inh	HT1080 IDH1KD tx	DT40 TDP1 no CPT	HT1080-NT tox
Cc1cc(N2CCN(Cc3nc(-c4ccc(F)cc4)oc3C)CC2)cc(C)n1	?	-6	-16%	?	-16%
COc1ccc2cc3cc(C(=O)NCC4CCCO4)oc3nc2c1 (configuration not stated)	1%	-56*	-1%	-11%	1%
COc1ccc(-c2noc(CSc3ccccc3)n2)cc1OC	-21%	0	4%	?	8%
CCCn1c(SCC(N)=O)nnc1-c1ccco1	-16%	-11	9%	?	12%
CCOC(=O)c1ccc(N2C(=O)c3n[nH]c(-c4cccs4)c3C2c2cccc(F)c2)cc1 (configuration not stated)	?	.	.	18µM*	.
CC(NC(=O)c1ccco1)C(c1cccs1)N1CCN(c2ccc(F)cc2)CC1 (configuration not stated)	18µM*	-72*	?	23µM*	-11%
COc1ccccc1NC(=O)CN1C(=O)CC(C)S(=O)(=O)c2ccccc21 (configuration not stated)	1%	0	-17%	-4%	1%
Cc1ccc(N2CCN(C(=O)C(=O)c3ccc(F)c(F)c3)CC2)cc1	-22%	-12	-2%	-25%	-8%
CCCCN(CC)CCCNC(=O)c1ccc2c(c1)N(CC)C(=O)c1ccccc1S2(=O)=O	-17%	0	-7%	1%	-3%
COc1ccc(CC(=O)N2CCN(S(=O)(=O)c3ccc(Cl)s3)CC2)cc1	-20%	17	0%	?	0%
O=C(CN1C(=O)CC(c2ccccc2)S(=O)(=O)c2ccccc21)N1CCCC1 (configuration not stated)	8%	-4	7%	-24%	3%
COc1ccc(NC(=O)CN2C(=O)NC3(CCCC3)C2=O)c(OC)c1	18%	-22	-1%	-9%	-3%
CCOC(=O)c1c(CN2CCCCC2)n(C)c2cc(Br)c(O)c(CN(C)C)c12	18µM*	-10	2%	?	5%
CC1=C(C(=O)Nc2ccc(C)cc2C)C(c2ccc(C)o2)NC(=S)N1 (configuration not stated)	-6%	-7	-7%	-9%	-4%
O=C1/C(=C\c2cc(Br)cc(Br)c2O)SC(=S)N1Cc1ccccc1	13µM*	-9	-16%	15µM*	-30%
CCN(Cc1ccncc1)Cc1ccc2c(c1)CN(C(=O)c1ccccc1-n1cccn1)CCO2	9%	.	.	-12%	.
CC(C)NC(=O)C1CCCN(c2ncnc3onc(-c4ccc(F)cc4)c23)C1 (configuration not stated)	-5%	.	.	-20%	.
N#Cc1ccc(NC(=O)COCc2cc(-c3ccc(F)cc3)on2)cc1	?	.	.	21µM*	.
CCNC(=O)Cc1ccc(NS(=O)(=O)c2ccc(F)cc2)cc1	-12%	-9	2%	22%	-13%
C/C(=N\NC(=O)c1ccc(N/N=C(\C)c2ccc(O)cc2)cc1)c1ccc(O)cc1	21µM*	-25	?	8.2µM*	-29%
Cc1ccc(NC(=O)CN(C)C(=O)c2ccc(NS(=O)(=O)c3cccc([N+](=O)[O-])c3)cc2)cc1	-3%	25	-1%	-13%	-8%
CCC(=O)NC(=S)Nc1cccc(Cl)c1N1CCCCC1	11µM*	52	5.6µM*	11µM*	4.5µM*
CC(OC(=O)c1cc(S(=O)(=O)N2CCOCC2)ccc1F)C(=O)NCc1ccc2c(c1)OCO2 (configuration not stated)	9%	-10	8%	0%	4%
CN(Cc1ccc2nonc2c1)Cc1nc(Cc2cccc(F)c2)no1	-5%	-16	-5%	1%	-1%
O=C(NC1(C(F)(F)F)NC(=O)N(CCc2ccccc2)C1=O)c1ccc(Cl)cc1 (configuration not stated)	21µM*	.	.	?	.
CC1=C(C(=O)Nc2ccc(C)cc2C)C(c2cccs2)n2nc(SCc3ccc(Cl)cc3)nc2N1 (configuration not stated)	10µM*	.	.	12µM*	.
O=C(OCc1ccc(Br)cc1)c1cccnc1	?	-9	2%	-6%	2%
Cc1nc(-c2ccc(O)c(O)c2)cs1	16µM*	13	-14%	?	-5%
CCOC(=O)/C(=N\Nc1ccccc1Cl)N1CCN(C)CC1	?	-58*	-19%	?	-16%
